High-throughput results deposited in PubChem BioAssay by National Center for Advancing Translational Sciences (NCATS).
IL-2 act: qHTS of IL-2 Activators; IL-2 activation reporter assay, cell-based qHTS; stimulated with anti-CD3/CD4/CD28 beads; in transgenic mouse T cells; 360,000 compounds, 0.065% hits; AID 652025, 2013; activation, % (series mostly up to about 46 µM); in the data active means activation above about 50%; inconclusive means mostly about 30% to 49%
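Quantitative HTS in unstimulated transgenic mouse T cells, with memory T cells as non-tolerant control and PMA/ionomycin as tolerance-bypass control. Compound pretreatment lasted 60 minutes before 18 h bead stimulation; EGFP/DsRed fluorescence read.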
PKM2 activator: qHTS Assay for Activators of Human Muscle isoform 2 Pyruvate Kinase. Pyruvate kinase PKM (Homo sapiens), P14618. 260,000 compounds, 0.34% hits. purified PKM2, Kinase-Glo ATP luminescence, activation; response scale: 0% is enzyme alone, no compound. Potency, µM (top dose mostly 57.5 µM), usual class: activators; further: nearly all actives have a fitted effect of over 55% in size
Target sequence (P14618 whole entry, looked up, canonical isoform): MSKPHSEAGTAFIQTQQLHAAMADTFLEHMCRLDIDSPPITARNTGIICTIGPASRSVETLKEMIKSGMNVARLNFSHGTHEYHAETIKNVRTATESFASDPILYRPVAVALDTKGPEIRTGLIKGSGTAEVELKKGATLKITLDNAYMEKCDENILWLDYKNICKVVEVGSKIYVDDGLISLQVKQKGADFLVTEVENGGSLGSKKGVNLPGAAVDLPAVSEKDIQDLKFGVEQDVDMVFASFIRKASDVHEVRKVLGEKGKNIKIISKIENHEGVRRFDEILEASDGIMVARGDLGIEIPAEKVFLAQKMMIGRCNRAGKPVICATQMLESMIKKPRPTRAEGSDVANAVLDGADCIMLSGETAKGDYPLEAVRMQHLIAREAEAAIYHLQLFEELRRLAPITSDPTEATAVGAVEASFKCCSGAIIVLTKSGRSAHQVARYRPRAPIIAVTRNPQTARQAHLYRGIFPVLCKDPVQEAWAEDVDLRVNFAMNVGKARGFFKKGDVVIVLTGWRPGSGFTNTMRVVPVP
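Kinase-Glo luminescence reports ATP generated from ADP (0.1 mM) and PEP (0.5 mM) by purified hPK-M2 after 1 h at room temperature, pH 7.2 imidazole buffer; intermediate enzyme activity allows detecting inhibitors and activators.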
A-T KAP1 phos: qHTS Assay for Identifying a Potential Treatment of Ataxia-Telangiectasia; Potency, µM (series often up to 57.5 µM), usual class: activators; F2112 A-T fibroblasts, KAP-1 phosphorylation AlphaLISA; neocarzinostatin DNA damage 30 min before lysis; AID 485349, 2010; 320,000 compounds, 0.19% hits; further: nearly all actives have a fitted effect of over 45% in size
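hTERT-immortalized A-T patient fibroblasts (F2112), 500 cells/well in OPTI-MEM, 1% FBS, got compounds for 60 min, then NCS for 30 min at 37C. Lysates were then assayed for phospho-KAP-1 by AlphaLISA (anti-pKAP1 donor, anti-KAP1 acceptor beads), 6 hr at 25C.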
TCR act: Activators of T cell receptors: qHTS campaign; primary human leukocytes, anti-CD3, IL-2 HTRF, 48 h; Potency, µM (doses to about 9.22 µM), hits mostly activators; 330,000 tested, under 10 active; AID 504894, 2011
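TCR engagement came from a-CD3 beads alone, with compounds added to primary human leukocytes for 48 hr. Secreted IL-2 bridged europium cryptate- and d2-labelled anti-IL-2 antibodies, giving FRET emission at 665nm after 320nm excitation.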
Tb PFK block: qHTS Assay to Find Inhibitors of T. brucei phosphofructokinase; ATP-dependent 6-phosphofructokinase (Trypanosoma brucei brucei), O15648; T. brucei PFK, ADP-Glo luminescence; Potency, µM (series often up to 57.5 µM), hits mostly inhibitors; 330,000 compounds, 0.17% hits; AID 485367, 2010; further: nearly all actives have a fitted effect of over 60% in size
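ADP-Glo luminescence quantified ADP after 45 min at room temperature, with 1.25 nM T. brucei PFK, 0.1 mM ATP and 0.5 mM fructose-6-phosphate in pH 8.0 TEA buffer. qHTS titrations up to 57 µM; curves classified by quality.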
a7 integrin act: qHTS for Activators of Integrin-Mediated Alleviation for Muscular Dystrophy | alpha7betagal myoblasts, beta-gal FDG fluorescence, 48 h | Potency, µM (doses to about 38.3 µM), actives largely listed as activators | 350,000 compounds, 0.064% hits; further: nearly all actives have a fitted effect of over 60% in size
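alpha7betagal+/- myoblasts (passage 13, 250/well) treated 48 h at 37C with compounds at 1:260 dilution of DMSO stock. Lysed, then beta-galactosidase activity read as FDG fluorescence (ex 480/em 540) after 30 min, with pre-read for autofluorescence.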
Numbers stand for hits; 0 = inactive; ? = inconclusive; - = no result shown; [ ] = another dose, or the depositor's remark. A selection: hits, their analogues and other compounds. The true share with any hit is near 0.69%. Unless noted, the call rests on the fitted dose curve; in most records, active means well fitted curve in the direction sought with a large enough effect; inconclusive means small, poorly fitted or top-dose-only effect, or another doubt; inactive means no such curve, though single readings can be large; an effect the other way counts as inactive or inconclusive.

SMILES	IL-2 act	PKM2 activator	A-T KAP1 phos	TCR act	Tb PFK block	a7 integrin act
Cc1cccc(N(C)S(=O)(=O)c2nnc(NC(=O)C3CCCCC3)s2)c1	-	-	0	-	0	-
C=CCn1c(SCC(=O)Nc2ccc(N3CCOCC3)cc2)nnc1-c1ccco1	0	-	25.1µM	0	0	0
C=CCn1c(COc2ccccc2)nnc1SCc1ccc(C#N)cc1	0	0	0	0	0	0
COc1ccc([C@]23Cc4cc(C#N)ccc4C(O2)c2c(c4ccc(OC)cc4oc2=O)O3)cc1	-	0[11.5 µM]	0[11.5 µM]	-	0[11.5 µM]	-
CCC/C=C(\CCC)C(NS(=O)(=O)c1ccc(C(F)(F)F)cc1)c1ccc(-c2ccccc2)cc1 (configuration not stated)	-	0	-	-	-	-
CCOC(=O)c1cc(CC)sc1N1C(=O)CC(Sc2ccccc2C(=O)O)C1=O (configuration not stated)	0	25µM	0	0	0	0
Clc1ccc(NNc2ccnc3cc(Cl)ccc23)cc1	0	0	0	-	0	0
CCOc1ccccc1N1CCN(C(=O)c2ccc(S(=O)(=O)Nc3ccccc3)cc2)CC1	0	-	0	0	0	0
CN1/C(=C\C=C(C#N)C#N)C(C)(C)c2ccccc21	143	0	0	0	0	0
O=C(NCc1ccc(/C=c2\sc3n(c2=O)CCN=3)o1)C(=O)Nc1ccccc1	-	20µM	0	-	0	-
O=C(COC(=O)CCc1c[nH]c2ccccc12)NCc1ccccc1	0	0	0	0	0	0
Cc1ccc(-c2nn(-c3ccccc3)cc2C(=O)O)o1	-	0	0	-	?	-
COc1ccc(C(=O)O/N=C(\N)c2cccc(C)c2)cc1OC	0	-	0	0	0	10µM
Cc1sc2nc(CN3CCN(c4ccc(O)cc4)CC3)[nH]c(=O)c2c1C	0	1.3µM	0	0	?	0
O=C(CCCCCBr)N1CCC(CC2CC(c3ccc(Cl)cc3)=NO2)(C(=O)NCC2CCCCC2)CC1 (configuration not stated)	63	0	0	0	0	0
O=C(c1ccc(S(=O)(=O)NCc2ccco2)cc1)N1CCN(Cc2ccccc2)CC1	0	7.94µM	0	0	0	0
COc1ccc(OC)c(-c2csc(NC(=O)COC(=O)c3ccc(NC(=O)CC#N)cc3)n2)c1	0	-	0	0	21.3µM	0
CCOC(=O)c1c(NC(=O)OC)sc2c1CCC2	0	0	0	0	0	0
Cc1ccc(-n2c(SCC(=O)NCc3ccco3)nc3sc(C)c(C)c3c2=O)cc1	0	0	0	0	0	0
COC(=O)c1cc(C(=O)c2ccc(C(C)(C)C)cc2)c[nH]1	0	0	0	0	0	0
Cc1ccc(S(=O)(=O)C[C@@H]2OC[C@H](Cc3ccccc3)N2S(=O)(=O)c2ccc(C)cc2)cc1	0	-	-	-	-	-
Cc1ccc(S(=O)(=O)N2CCOCC2)cc1NC(=O)COC(=O)c1ccco1	81	-	-	-	-	0
COc1cc2c(cc1OC)C(NC(=O)C(F)(F)F)C/C2=N\O (configuration not stated)	0	0	0	0	0	11µM
C[n+]1ccc2[nH]c3ccccc3c2c1	0	-	-	-	-	-
CC(=O)Nc1ccc(OCC(O)Cn2c(C(C)C)nc3ccccc32)cc1 (configuration not stated)	72.0	0	0	0	0	0
SMILES	IL-2 act	PKM2 activator	A-T KAP1 phos	TCR act	Tb PFK block	a7 integrin act
CCCCc1nc2c(c3c1C[C@H](C)OC3)CN(S(=O)(=O)CCCC)CC2	-	0[11.5 µM]	-	-	-	-
CCn1c(/C=C/c2c(C)n(CC)c3ccccc23)nc2ccccc2c1=O	0	0	0	0	0	0
O=C(CSc1n[nH]c(-c2ccncc2)n1)Nc1ccc(Br)cc1	0	0	20µM	0	0	0
C/C(CCc1oc2ccccc2c1-c1ccc(C)o1)=N/O	0	0	0	0	0	0
CCOC(=O)c1cc2c(ccn2C)n1CC(=O)N1CCN(c2cccc(C(F)(F)F)c2)CC1	0	31.6µM	0	0	0	0
CCc1cccc2c(-c3ccccc3)c3c(nc12)OCC3	-	0	-	-	-	-
Cn1ccc2cc(-c3ccc4ncnc(NCc5cccc(F)c5)c4c3)ccc21	-	-	0	-	0	-
Cc1ccc(S(=O)(=O)Nc2ccc(O)c3cccnc23)cc1	0	10µM	0	0	0	0
O=C(CCCc1nc2ccccc2s1)N1CCN(c2ccccc2)CC1	0	?	0	0	0	0
Cn1c(CSCc2ccc(Cl)cc2Cl)n[nH]c1=S	0	28.2µM	0	0	0	0
COC1C(CO)OC(n2c3c(Cl)cccc3c3c4c(c5c6cccc(Cl)c6[nH]c5c32)C(=O)NC4=O)C(O)C1O (configuration not stated)	62	-	-	0	-	0
CCOC(=O)C1=C(O)C(=O)N(Cc2ccccc2)C1	0	-	1.1µM	0	0	0
Cc1noc(C)c1S(=O)(=O)N1CCc2nc(-c3ccccc3)c3c(c2C1)CO[C@@H](C)C3	-	0[11.5 µM]	-	-	-	-
COc1ccccc1N1CCN(C(=O)c2ccc(NS(=O)(=O)c3ccc(C)cc3)cc2)CC1	0	8.91µM	0	0	0	0
COC(=O)[C@@]1(Cc2ccccc2)[C@H]2c3cc(C(=O)N4CCCC4)[nH]c3C[C@H]2CN1C(=O)c1ccccc1	-	0	-	-	-	-
O=C(c1ccc(NS(=O)(=O)c2ccccc2)cc1)N1CCN(Cc2ccc3c(c2)OCO3)CC1	0	12.6µM	0	0	0	0
CC1(C)Cc2c(cnn2-c2cccc(F)c2)C(NC(=O)CCc2cnccn2)C1 (configuration not stated)	0	-	0	0	0	3.16µM
COc1cc([C@@H]2c3cc4c(cc3[C@@H](O[C@@H]3O[C@@H]5CO[C@@H](C)O[C@H]5[C@H](O)[C@H]3O)[C@H]3COC(=O)[C@H]23)OCO4)cc(OC)c1O	0	-	-	0	-	-
C#CCOCCOCCOCCNc1nc(N2CCN(C(=O)[C@H]([C@@H](C)CC)n3cc([C@@H](N)CO)nn3)CC2)nc(N2CCN(C(=O)[C@H]([C@@H](C)CC)n3cc([C@@H](N)CO)nn3)CC2)n1	-	0	40µM	-	0	-
C/C(=N/NC(=O)CNC(=O)/C=C/c1ccco1)c1ccc(Cl)cc1	0	25µM	0	0	?	0
O=C1c2ccccc2-c2c1cccc2C(=O)N1CCN(C(=O)c2ccco2)CC1	0	16µM	0	0	0	0
CCn1c(Cl)c(C=O)s/c1=N\S(=O)(=O)c1ccccc1	0	16µM	0	0	0	0
CCOc1ncccc1C(=O)NCCN1C(=O)S/C(=C/c2cccs2)C1=O	0	15.8µM	0	0	0	0
Oc1ccc(-c2csc(Nc3ncccn3)n2)c(O)c1	0	0	0	0	0	0
